Measured values as given in PubChem BioAssay (NCATS).
Results filed as inconclusive are left out. Entries that show only a call come without a potency. Active and inactive are the calls of the source. Calls follow the shape of the dose curve; as a rule, active = well fitted curve in the direction sought with a large enough effect; inconclusive = small, poorly fitted or top-dose-only effect, or another doubt; inactive = no such curve, though single readings can be large; an effect the other way counts as inactive or inconclusive.

Legend:
[1] = qHTS of pediatric cancer cell lines to identify multiple opportunities for drug repurposing: Primary screen for NB-EBc1 cells (AID 1347095)
In short: (§1)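 Primary screen of approved and investigational compounds on cells in growth media at 37 degrees C, 5% CO2. MIPE set at 11-point and NPC set at 8-point dilutions; viability scored by ATP-based luminescence at 48 hours.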

[2] = qHTS of pediatric cancer cell lines to identify multiple opportunities for drug repurposing: Primary screen for U-2 OS cells (AID 1347096); also: nearly all actives have a fitted effect of over 50% in size
In short: (§2)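 Cells (500-1,000/well) rested 5 h, then received compounds for 48 h; metabolically active cells were measured by CellTiter-Glo luminescence. Final concentrations spanned up to 46 µM (MIPE, 11-point) or 0.59 nM-46 µM (NPC, 8-point) in primary screens, 11-point in follow-ups.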

[3] = qHTS of pediatric cancer cell lines to identify multiple opportunities for drug repurposing: Primary screen for Saos-2 cells (AID 1347097); also: nearly all actives have a fitted effect of over 40% in size
In short: as §1

[4] = qHTS of pediatric cancer cell lines to identify multiple opportunities for drug repurposing: Primary screen for BT-12 cells (AID 1347101); also: nearly all actives have a fitted effect of over 25% in size
In short: as §2

[5] = qHTS of pediatric cancer cell lines to identify multiple opportunities for drug repurposing: Primary screen for Rh18 cells (AID 1347102); also: nearly all actives have a fitted effect of over 65% in size
In short: as §2

[6] = qHTS of pediatric cancer cell lines to identify multiple opportunities for drug repurposing: Primary screen for RD cells (AID 1347104); also: nearly all actives have a fitted effect of over 55% in size
In short: as §1

[7] = qHTS of pediatric cancer cell lines to identify multiple opportunities for drug repurposing: Primary screen for SK-N-SH cells (AID 1347098); also: nearly all actives have a fitted effect of over 65% in size
In short: as §2

[8] = qHTS of pediatric cancer cell lines to identify multiple opportunities for drug repurposing: Primary screen for NB1643 cells (AID 1347099); also: nearly all actives have a fitted effect of over 50% in size
In short: as §1

[9] = qHTS of pediatric cancer cell lines to identify multiple opportunities for drug repurposing: Primary screen for OHS-50 cells (AID 1347103); also: nearly all actives have a fitted effect of over 40% in size
In short: as §2

[10] = qHTS of pediatric cancer cell lines to identify multiple opportunities for drug repurposing: Primary screen for LAN-5 cells (AID 1347100)
In short: as §2
Potency is read from the fitted curve at half-maximal effect.

Row | SMILES | Potency [1] | Potency [2] | Potency [3] | Potency [4] | Potency [5] | Potency [6] | Potency [7] | Potency [8] | Potency [9] | Potency [10]
1 | CCOC(=O)Nc1ccc(NCc2ccc(F)cc2)cc1N | inactive | inactive | inactive | inactive | inactive | 26.4 µM (active) |  |  |  | 
2 | Oc1ccc2c3c1O[C@H]1[C@@H](O)C=C[C@H]4[C@@H](C2)NCC[C@@]341 | inactive | inactive | inactive |  | inactive | inactive | inactive | inactive | inactive | 
3 | C=C[C@@H]1CN2CCC1C[C@H]2[C@H](O)c1ccnc2ccccc12 (some centres undefined) | inactive | inactive | 18.7 µM (active) |  | 23.5 µM (active) | 37.2 µM (active) |  |  |  | inactive
4 | CC(=CCCC1=CCC(C2=CC(=O)OC2O)OC1O)CCC1=C(C)CCCC1(C)C (centres undefined) | inactive | inactive | inactive | inactive |  | inactive |  | inactive |  | inactive
5 | C1=C2CCCN[C@H]2[C@@H]2C[C@H]1[C@@H]1CCCCN1C2 | inactive | inactive | inactive | inactive | inactive | inactive | inactive |  |  | inactive
6 | Cc1ccccc1-n1c(Cn2ncc3c(N)ncnc32)nc2cccc(C)c2c1=O | 93.5 nM (active) | inactive | 0.0083 µM (active) | 12.2 nM (active) | inactive |  |  |  | 0.0069 µM (active) | 
7 | N#C[C@H](O[C@@H]1O[C@H](CO[C@@H]2O[C@H](CO)[C@H](O)[C@H](O)[C@H]2O)[C@H](O)[C@H](O)[C@H]1O)c1ccccc1 | inactive | inactive | 18.7 µM (active) | 24300 nM (active) |  | 33.2 µM (active) |  | 11.8 µM (active) | 21.7 µM (active) | 23.5 µM (active)
8 | CC(=O)O[C@@]12CO[C@H]1C[C@H](O)[C@@]1(C)C(=O)[C@H](O)C3=C(C)[C@@H](O)C[C@@](O)([C@@H](OC(=O)c4ccccc4)[C@@H]21)C3(C)C | 2090 nM (active) | inactive | 2.64 µM (active) |  | inactive |  |  | inactive | 1.72 µM (active) | 2.64 µM (active)
9 | CC[C@@H](C(N)=O)N1CCCC1=O | inactive | inactive | inactive | inactive | inactive |  |  |  | inactive | inactive
10 | O=C1C(I)=CC(=C(c2cc(I)c(O)c(I)c2)c2ccccc2C(=O)O)C=C1I | inactive | inactive | inactive | inactive | inactive | inactive | inactive |  |  | inactive
11 | CCN(CC)C(=O)c1ccc(C2=CC3(CCNCC3)Oc3cccc(O)c32)cc1 | inactive | inactive | inactive | inactive | inactive |  | inactive |  |  | inactive
12 | C=C1C[C@H]2[C@H]3CCC(=O)[C@@]3(C)CC[C@@H]2[C@@]2(C)C=CC(=O)C=C12 | inactive | inactive | inactive |  | inactive | inactive | inactive |  |  | inactive
13 | CCCN1CCO[C@@H]2c3cc(O)ccc3OC[C@@H]21 | 16600 nM (active) | inactive | inactive |  | inactive |  | 21.5 µM (active) |  |  | 14.8 µM (active)
14 | c1cc2c(cc1[C@H]1OC[C@H]3[C@H]1CO[C@H]3c1ccc3c(c1)OCO3)OCO2 | inactive | inactive | inactive | inactive | inactive | inactive |  | inactive | inactive | inactive
15 | COc1ccc(CC2NCCc3cc(OC)c(OC)cc32)cc1OC (centres undefined) | inactive | inactive | inactive | inactive | inactive | inactive | inactive |  |  | inactive
16 | CCN1C[C@]2(OC(=O)c3ccccc3NC(C)=O)CC[C@H](OC)[C@@]34[C@H]5CC6[C@@H](OC)C[C@](O)(C(C[C@@H]23)[C@@H]14)[C@@]5(O)[C@@H]6OC | inactive | inactive | inactive | inactive | inactive | inactive |  |  |  | inactive
17 | CC1=NN=C(c2ccc(N)cc2)c2cc3c(cc2C1)OCO3 | inactive | inactive | inactive | inactive | inactive | inactive |  |  | inactive | inactive
18 | CN(C)[C@@H]1C(=O)C(C(N)=O)=C(O)[C@@]2(O)C(=O)C3=C(O)c4c(O)cccc4[C@@](C)(O)[C@H]3[C@H](O)[C@@H]12 | inactive | inactive | inactive | inactive | inactive | inactive |  | inactive | inactive | inactive
19 | O=S(=O)(O)C(F)(F)C(F)(F)C(F)(F)C(F)(F)F | inactive | inactive |  | inactive | inactive | inactive | inactive | inactive | inactive | inactive
20 | C[C@]12CC[C@@H]3[C@@H](CCC4=CC(=O)CC[C@@H]43)[C@@H]1CC[C@@H]2OC(=O)CCc1ccccc1 | inactive | inactive | 18.7 µM (active) | inactive | inactive | inactive |  |  | inactive | 
21 | CC(=O)Nc1ccc(OC[C@](C)(O)C(=O)Nc2ccc([N+](=O)[O-])c(C(F)(F)F)c2)cc1 | inactive | inactive | inactive | inactive | inactive | inactive | inactive |  | inactive | inactive
22 | CC(C)[C@]12O[C@@H]1[C@@H]1O[C@]13[C@]1(O[C@H]1C[C@@H]1C4=C(CC[C@@]13C)C(=O)OC4)[C@H]2O | 1 nM (active) | 1 nM (active) | 1.66 µM (active) | 1 nM (active) |  | 0.001 µM (active) |  | inactive |  | inactive
